DT40 TDP1 no CPT – qHTS for Inhibitors of human tyrosyl-DNA phosphodiesterase 1 (TDP1): qHTS in cells in absence of CPT. DT40 Tdp1-/- hTDP1 cells, no CPT, ATP luminescence, 48 h. Potency, µM (top dose mostly 46.2 µM), for the others: at the top dose activity change, negative = growth inhibition, hits mostly inhibitors. actives 15% (n = 420,000). AID 686978, 2013; note: nearly all actives have a fitted effect of over 55% in size
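Seeded 400 DT40-hTDP1 cells/well (vehicle DMSO, no 20 nM CPT); pinned compounds; ≥48 hr at 37 °C; CellTiter-Glo luminescence as viability measure.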
RORg inh – blocks mouse ROR gamma transcriptional activity. P51450. Drosophila S2 Gal4-RORgamma UAS-luciferase reporter, 20 h. Potency, µM (doses to about 53.6 µM), without a hit: top-dose activity change, negative = inhibition, usual class: inhibitors. actives 5.4% (n = 310,000); note: nearly all actives have a fitted effect of over 60% in size
Target sequence (P51450 whole entry, looked up, the tested form may be a part): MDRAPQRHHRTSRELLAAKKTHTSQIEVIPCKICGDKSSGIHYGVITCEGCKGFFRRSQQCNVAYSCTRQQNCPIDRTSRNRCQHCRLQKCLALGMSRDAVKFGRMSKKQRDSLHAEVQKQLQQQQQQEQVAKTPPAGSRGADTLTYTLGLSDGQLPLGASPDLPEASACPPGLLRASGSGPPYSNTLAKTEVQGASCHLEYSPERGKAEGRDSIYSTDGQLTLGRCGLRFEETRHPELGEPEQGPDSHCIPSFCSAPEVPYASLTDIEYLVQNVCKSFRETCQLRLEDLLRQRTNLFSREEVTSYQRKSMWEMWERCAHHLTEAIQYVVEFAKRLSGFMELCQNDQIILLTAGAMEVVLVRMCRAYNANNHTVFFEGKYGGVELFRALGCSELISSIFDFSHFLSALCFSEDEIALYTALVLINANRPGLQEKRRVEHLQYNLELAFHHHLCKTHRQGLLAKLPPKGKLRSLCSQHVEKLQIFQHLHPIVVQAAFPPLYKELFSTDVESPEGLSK
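Drosophila S2 cells stably expressing Gal4-DBD/mouse RORγ fusion under metallothionein promoter plus UAS-luciferase; compound 1 h, then 700 uM CuSO4 induction for 20 h at ambient temperature; inhibition read as reduced luminescence.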
Gal4-VP16 FLuc – Gal4-VP16 reporter inhibition counter-screen; Drosophila S2 Gal4-VP16 UAS-luciferase, luminescence, 20 h; Potency, µM (highest dose often 53.6 µM), without a hit: at the highest dose activity, negative = inhibition, actives largely listed as inhibitors; actives 3.5% (n = 310,000); AID 2546;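 note: Gal4-VP16 expression switched on by copper sulfate through the metallothionein promoter; nearly all actives have a fitted effect of over 50% in size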
DT40 TDP1 CPT – growth inhibition of DT40 Tdp1-/-;hTDP1 cells with camptothecin (screen for TDP1 inhibitors) | chicken DT40 Tdp1-/-;hTDP1 cells + 20 nM CPT, ATP luminescence, 48 h | Potency, µM (doses to about 46.2 µM), for the others: at the highest dose activity change, negative = growth inhibition, actives largely listed as inhibitors | actives 12% (n = 420,000); note: nearly all actives have a fitted effect of over 55% in size
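Chicken DT40 Tdp1-/- cells complemented with human TDP1, 400 cells/well, exposed to compounds plus 20 nM camptothecin for at least 48 h at 37 C; viability read as ATP content by CellTiter-Glo luminescence.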
TDP1 block – blocks human tyrosyl-DNA phosphodiesterase 1; recombinant TDP1, AlphaScreen DNA substrate cleavage; Q9NUW8; Potency, µM (titrated, usually from 130 µM), for the others: top-dose activity change, negative = inhibition, most hits filed as inhibitors; AID 485290; actives 0.28% (n = 350,000); note: nearly all actives have a fitted effect of over 40% in size
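E. coli-derived human Tdp1, 1 nM final. Cpd preinc 15 min RT; substrate 15 nM final, 5 min RT; AS bead mix 10 ug/ml final, 10 min RT. Signal loss = tyrosine-FITC cleavage. No-enzyme wells = max signal.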
* = called active by the depositor; ? = inconclusive; . = not tested or not shown; [ ] = another dose, or the depositor's remark. Hits are enriched below; roughly 19% of the tested compounds scored in any of these assays. Calls come from the whole dose curve; as a rule, active = well fitted curve in the direction sought with a large enough effect; inconclusive = small, poorly fitted or top-dose-only effect, or another doubt; inactive = no such curve, though single readings can be large; an effect the other way counts as inactive or inconclusive. % is set by controls: 0 for no effect and ±100 for the full control effect; potency is the fitted concentration of half-maximal effect.

SMILES	DT40 TDP1 no CPT	RORg inh	Gal4-VP16 FLuc	DT40 TDP1 CPT	TDP1 block
CN(Cc1ccccc1)C(=O)c1ccc2c(c1)S(=O)(=O)N=C1CCCCCN12	0%	.	.	2%	1%
COc1cccc(C2CC(=O)N3CN(C4CCCCC4)CSC3=C2C#N)c1 (stereo not given)	?	.	.	?	-2%
CC(C)CCn1c(SCC(=O)N2CC(=O)Nc3ccccc32)nc2scc(-c3cccs3)c2c1=O	?	3%	-8%	-4%	6%
CCCCSc1nnc2c(n1)OC(c1ccc(Br)s1)Nc1ccccc1-2 (stereo not given)	18µM*	.	.	?	.
COc1ccc(-c2ccc(/C=N/NC(=O)c3cccnc3)o2)c([N+](=O)[O-])c1	16µM*	20µM*	?	?	.
O=S(=O)(c1ccc(Br)s1)N1CCC(Cc2ccccc2)CC1	?	13µM*	-11%	14µM*	-4%
Cc1ccc2c(c1)=C(c1ccccc1)N(O)CC(=O)N=2	-17%	-11%	8%	27%	.
Cc1cccc(NC(=O)c2ccc([N+](=O)[O-])s2)n1	5.8µM*	6%	?	8.2µM*	5%
Cc1ncc(CO)c(/C=N/NC(=S)Nc2ccc(C(C)C)cc2)c1O	21µM*	0%	-7%	15µM*	.
COc1cc(NC(=O)CSc2ncnc3sc4c(c23)CCC(C)C4)c(C(=O)O)cc1OC (stereo not given)	-14%	11µM*	?	-1%	0%
COc1cc(NC(=O)c2ccccc2)c(OC)cc1NC(=O)Cc1ccc(Br)cc1	?	?	11µM*	?	.
Cn1nc(-c2ccc(Cl)cc2)c2cc(C(=O)NCCCN3CCCC3)sc21	23µM*	-24%	-23%	?	7%
CC1CC(C)CN(C(=O)COC(=O)Cc2ccc(Br)cc2)C1 (stereo not given)	-12%	24%	2%	24%	.
O=c1[nH]ncc2c3ccccc3n(Cc3ccccc3F)c12	?	-9%	-2%	0%	-2%
CC(c1ccccc1F)n1cc(C(=O)NCCc2ccco2)nn1 (stereo not given)	18µM*	24%	2%	?	0%
O=C(CCc1nc(-c2ccccc2F)no1)Nc1cccc(C(F)(F)F)c1	15µM*	.	.	18µM*	-8%
COc1ccc(CNC(=S)Nc2cccc(F)c2)cc1	5%	10µM*	6.3µM*	9%	.
Cc1csc(Nc2cccc3ccccc23)n1	-23%	?	1%	-15%	3%
Clc1cc(Cl)cc(CSc2nnc(-c3sccc3-n3cccc3)o2)c1	?	22%	-2%	-19%	2%
CC(C)N1CCc2c(sc(NC(=O)c3ccc([N+](=O)[O-])o3)c2C(N)=O)C1	.	7.1µM*	?	.	7%
Cc1ccc(C(=O)N/C(=C\c2ccccc2F)c2nc(=S)[nH][nH]2)cc1	?	-44%	-15%	21µM*	6%
CCc1ccc(Nc2nnc(SCC(=O)Nc3cccnc3Cl)s2)cc1	-2%	11µM*	?	-6%	-8%
CC1CCCN(S(=O)(=O)c2ccc(C(=O)Nc3nnc(-c4ccco4)o3)cc2)C1 (stereo not given)	7.3µM*	1.1µM*	0.5µM*	8.2µM*	5%
O=c1[nH]c2cc3c(cc2cc1CN(Cc1nnnn1CC1CCCO1)C1CCCC1)OCO3 (stereo not given)	13µM*	31%	-5%	?	-6%
COc1ccc(NC2CCCN(Cc3cccc4cnccc34)C2)cc1 (stereo not given)	21µM*	2%	-5%	?	.
SMILES	DT40 TDP1 no CPT	RORg inh	Gal4-VP16 FLuc	DT40 TDP1 CPT	TDP1 block
N#CC1(NC(=O)CSc2nnc(COc3ccccc3F)n2N)CCCCC1	14%	.	.	-14%	7%[0.505 µM]
COc1ccccc1CNc1nc(NCc2ccccc2F)c2sccc2n1	4.1µM*	.	.	2.9µM*	.
Cc1ccc(NC(=S)N(C)C(c2ccccc2)c2ccccc2)cc1C	23µM*	3.5µM*	10µM*	?	.
COCC(=O)N1CCCC(C(=O)c2ccc(-c3ccccc3)cc2)C1 (stereo not given)	?	13%	11%	?	.
Cc1ccc(C(=O)N2C(=S)C(c3ccc(F)cc3)=NC23CCN(C)CC3)cc1	4.6µM*	75%	?	5.2µM*	5%
Cc1c(NC(=O)/C=C/c2cccs2)c(=O)n(-c2ccccc2)n1C	-5%	28%	-8%	-1%	6%
CCOc1ccccc1C(=O)Nc1cc(OC)ccc1OC	?	7%	-2%	-21%	3%
O=C(N/N=C/c1cccc(O)c1)C(=O)N1CCCCCC1	-5%	-9%	-2%	-6%	0%
CSc1ncccc1C(=O)OCC(=O)N1CCN(S(=O)(=O)c2ccc(C)cc2C)CC1	?	.	.	-4%	.
CC1=C(C(N)=O)C(c2cccnc2)n2nc(SCc3ccccc3Cl)nc2N1 (stereo not given)	-3%	-19%	-9%	-3%	-4%
COc1cccc(CNC(=O)Cn2ccc([N+](=O)[O-])n2)c1	-3%	13%	7%	-6%	.
CSc1nc(N)nc2c1ncn2CC(=O)Nc1ccc(C)c(C)c1	15µM*	.	.	13µM*	0%
CCc1ccc(Sc2cc(C(=O)NCc3ccccc3OC)c3ccccc3n2)cc1	18µM*	.	.	21µM*	8%
Cc1cc(C(=O)NC2CCCc3c2cnn3-c2cccc(C)c2C)no1 (stereo not given)	16µM*	?	?	21µM*	2%[56.1 µM]
CCSC1=C(C#N)C(c2ccc(F)cc2)CC(=O)N1 (stereo not given)	-16%	24%	8%	-22%	1%
O=C(Nc1cccc(Cl)c1)Nc1nc(-c2ccc(Cl)cc2)cs1	16µM*	?	-6%	12µM*	-2%
COCCn1c(=O)c(CCc2ccccc2)nc2cnc(N3CCN(C)CC3)nc21	-22%	5%	-6%	-16%	.
CCOC(=O)C1=C(c2ccccc2)Nc2c(c(=O)n(C)c(=O)n2C)C1c1ccc(O)c(OC)c1 (stereo not given)	-5%	-13%	2%	0%	7%
C[C@@H]1CN([C@@H](C)CO)C(=O)c2cc(Br)cnc2O[C@@H]1CN(C)C(=O)Nc1ccc(F)cc1	?	.	.	-16%	.
CC(=O)C1=C(c2ccccc2)NC(=O)NC1c1ccccc1 (stereo not given)	1%	19%	4%	13%	.
COc1ccc(OC)c(NC(=O)C2CC(=O)N(c3ccc(Br)cc3)C2)c1 (stereo not given)	3%	35%	-4%	-5%	3%
C/C(=N\NC(=O)c1cccnc1)c1c(O)cc(C)oc1=O	4%	-44%	2%	5%	6%
Cc1cc(Nc2ccccc2Cl)n2nc(-c3ccco3)nc2n1	26µM*	.	.	?	-1%
